10 molecules from PubChem BioAssay (Tox21) can be followed below.

Assay [1] in a line: qHTS assay to identify small molecule agonists of the NFkB signaling pathway (AID 1159509; active = well fitted curve in the direction sought with a large enough effect in the signal ratio in the repeat runs, not every such curve was filed as active; the % refers to the signal ratio; note: series mostly up to about 61 µM). The procedure, abridged: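 After overnight attachment, reporter cells received test compounds, DMSO or positive controls and were incubated 5 hr at 37 C. FRET substrate was then added for 1.5 hr at room temperature before dual-emission fluorescence reading.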
(In general: qHTS replaces the single test concentration by a dilution series.)

The nature of assay [2]: qHTS assay to identify small molecule agonists of the NFkB signaling pathway - cell viability counter screen (AID 1159515; calls by dose curve; note: nearly all actives have a fitted effect of over 55% in size; note: potency is the fitted concentration of half-maximal effect). The gist of the method:
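Viability in NFkB-bla ME-180 cells was measured by CellTiter-Glo luminescence, 30 min room temperature, in wells already treated 5 hr with compounds and read for reporter FRET.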

Assay [3] can be described thus: qHTS assay to identify small molecule agonists of the endoplasmic reticulum stress response signaling pathway (AID 1159516; active = well fitted activation curve with a large enough effect in the signal ratio in the repeat runs, not every such curve was filed as active; the % refers to the signal ratio). The procedure, abridged: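 ER stress element reporter (bla) in HeLa. 1,500 cells/well, overnight attachment; 5 hr compound; 2 hr RT substrate; dual-emission fluorescence.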
The nature of assay [4]: qHTS assay to identify small molecule agonists of the endoplasmic reticulum stress response signaling pathway - cell viability counter screen (AID 1159517; calls by dose curve;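 note: HeLa cells carrying an ER stress response element beta-lactamase reporter; series mostly up to about 61 µM; nearly all actives have a fitted effect of over 50% in size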). The gist of the method: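 Cells, HeLa ESRE-bla; density, 1,500/well; dosing, 5 hr at 37 C, 5% CO2; readout, CellTiter-Glo luminescence after 30 min RT.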
The nature of assay [5]: qHTS assay to identify small molecule antagonists of the retinoid-related orphan receptor gamma (ROR-gamma) signaling pathway - cell viability counter screen (AID 1159520). Note: nearly all actives have a fitted effect of over 50% in size. Note: potency is the fitted concentration of half-maximal effect. The procedure, abridged: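 Cytotoxicity was read from cellular ATP (CellTiter-Glo luminescence) after 16 hr at 37 C with 1 uM doxycycline induction. The inducer was added 2 hr after compound transfer to Tet-on ROR gamma CHO cells.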

Assay [6] deals with Nuclear receptor ROR-gamma (Homo sapiens) (UniProt P51449). The assay is described as follows: qHTS assay to identify small molecule antagonists of the retinoid-related orphan receptor gamma (ROR-gamma) signaling pathway (AID 1159521; note: nearly all actives have a fitted effect of over 50% in size; note: potency is the fitted concentration of half-maximal effect). The gist of the method:
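Readout: ONE-Glo luciferase luminescence, 30 min at room temperature. System: Tet-on RORγ CHO, RORE-LUC. Sequence: compound 2 h, doxycycline 1 uM final, 16 h at 37 C.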

Assay [7] can be described thus: qHTS assay to identify small molecule agonists of the AP-1 signaling pathway - cell viability counter screen (AID 1159525; calls by dose curve; note: nearly all actives have a fitted effect of over 55% in size; note: potency is the fitted concentration of half-maximal effect). The procedure, abridged:
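Luminescent ATP readout (Cell Titer Glo, 30 min RT), normalised to DMSO and tetra n-octyl ammonium bromide controls. Cells were ME-180 AP-1-bla in 0.5% dialyzed FBS Opti-MEM, with a 5 h, 37 °C compound exposure.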

A short description of assay [8]: qHTS assay to identify small molecule agonists of the AP-1 signaling pathway (AID 1159526; calls by dose curve).
Assay [9] can be described thus: qHTS assay to identify small molecule agonists of the RXR signaling pathway - cell viability counter screen (AID 1159529). Note: nearly all actives have a fitted effect of over 50% in size. Note: potency is the fitted concentration of half-maximal effect. The gist of the method:
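Tox21 10K compounds were tested for cytotoxicity against GeneBLAzer RXR-alpha HEK 293T cells grown in 2% charcoal-stripped FBS. Exposure lasted 16 hr at 37 C, 5% CO2; viability read by CellTiter-Glo luminescence.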

Assay [10] in a line: qHTS assay to identify small molecule antagonists of the retinoid acid receptor (RAR) signaling pathway - cell viability counter screen (AID 1159551). Note: nearly all actives have a fitted effect of over 35% in size. The gist of the method:
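Following overnight attachment, C3RL4 reporter cells received DMSO-dissolved compounds and then retinol (1 uM final). Six hours later at 37 C, ATP content was measured by CellTiter-Glo luminescence.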

Assay [11] can be described thus: qHTS assay to identify small molecule antagonists of the retinoic acid receptor (RAR) signaling pathway (AID 1159552; note: nearly all actives have a fitted effect of over 50% in size). The procedure, abridged: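 Overnight-plated C3RL4 reporter cells get compound, then retinol to 1 uM final; plates sit 6 hr at 37 C, 5% CO2. A luciferase reagent is added and light output recorded after 30 min at room temperature.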
Assay [12] in a line: qHTS assay to identify small molecule agonists of the retinoic acid receptor (RAR) signaling pathway (AID 1159553). The gist of the method: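 Cell line C3RL4, RARE luciferase reporter. Treatment: compounds in DMSO, 6 hr, 37 C, 5% CO2, after overnight plating. Detection: luminescence, 30 min RT after reagent.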
Assay [13] in a line: qHTS assay to identify small molecule antagonists of the estrogen related receptor (ERR) signaling pathway - cell viability counter screen (AID 1224818). Note: series mostly up to about 46 µM. The gist of the method:
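Here, ERR cells are plated at 2,000 cells per well, allowed 6 h to attach, and treated with compounds in DMSO for 17.5 h at 37 C. CellTiter-Fluor is then added and fluorescence read after 30 min.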

Assay [14] in a line: qHTS assay to identify small molecule antagonists of the estrogen related receptor signaling pathway with the pleiotropic PPARgamma coactivator (PGC) cell viability counter screen (AID 1224822; note: series mostly up to about 46 µM). The procedure, abridged: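 qHTS format, DMSO compound stocks pin-transferred onto PGC/ERR cells 6 h after plating; 17.5 h exposure at 37 C, then CellTiter-Fluor fluorescence.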

A short description of assay [15]: qHTS assay to identify small molecule antagonists of the estrogen related receptor (ERR) signaling pathway from Tox21 library - cell viability counter screen (AID 1224834). Note: nearly all actives have a fitted effect of over 30% in size. Note: potency is the fitted concentration of half-maximal effect. The gist of the method:
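Viability readout (CellTiter-Fluor fluorescence, 30 min at 37 C) multiplexed with the ERR assay; cells treated 17.5 h at 37 C with compounds delivered in DMSO.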

Values joined by “and” are separate entries in the source; they are usually repeats but may differ in a detail not shown here. Equal values may be shown once. Inconclusive results are not listed. The source holds several records for some structures; these can differ, active in one and inactive in another. Active and inactive are the calls of the source. Unless noted, calls come from the whole dose curve; as a rule, active = well fitted curve in the direction sought with a large enough effect in the repeat runs; inconclusive = weak or mixed curves; inactive = no such curve, though single readings can be large; an effect the other way counts as inactive or inconclusive.

As to `Cc1cc2nc3c(=O)[nH]c(=O)nc-3n(C[C@H](O)[C@H](O)[C@H](O)CO)c2cc1C`, the call in assay [1] and in [8] was inactive. Moreover, the Potency entry in assay [2], in assay [3], in assay [4], in [5], in assay [6] and in assay [7] was “inactive” throughout. For the same molecule, the Potency result in [9], in assay [10], in assay [11] and in assay [12] was “inactive” throughout.

With `C[C@]12CCC(=O)C=C1CC[C@@H]1[C@@H]2C(=O)C[C@@]2(C)[C@H]1CC[C@]2(O)C(=O)CO`, the result in [1] and in assay [8] was inactive. Also, the Potency entry in assay [2], in assay [3], in assay [4], in assay [5], in assay [6] and in assay [7] was “inactive” in each case. The Potency entry in assay [9], in [10], in assay [11], in [12], in [13] and in assay [14] was “inactive” throughout. Further, in [15], the Potency result is “inactive”.

As for `Cc1ccc(C)c(O)c1C`, the molecule was called inactive in [1] and in assay [8]. Moreover, the Potency result in [2], in assay [3], in assay [4], in assay [5], in [6] and in assay [7] was “inactive” in each case. The Potency entry in assay [9], in assay [10], in assay [11] and in assay [12] was “inactive” each time.

For the molecule `CC(CCC(=O)O)(c1ccc(O)cc1)c1ccc(O)cc1`, the molecule was called inactive in assay [1] and in assay [8]. Further, the Potency result in [2], in assay [3], in assay [4], in assay [5], in assay [6] and in assay [7] was “inactive” in each case. Further, the Potency result in assay [10], in [11] and in [12] was “inactive” throughout.

`CC(C)OC(=O)C(C)(C)Oc1ccc(C(=O)c2ccc(Cl)cc2)cc1`: the molecule was called inactive in [1] and in assay [8]. Besides, the Potency result in assay [2], in assay [3], in [4], in assay [5], in assay [7] and in assay [9] was “inactive” in each case. The Potency result in assay [10], in assay [11], in [12], in [13] and in assay [14] was “inactive” in each case. The Potency in assay [6] is 68.6 µM (active).

With `Brc1cc(Oc2cc(Br)c(Br)c(Br)c2Br)c(Br)c(Br)c1Br`, the result in [1] and in assay [8] was inactive. Further, the Potency in assay [2] was 1.56 µM (active) and inactive; in assay [7] it was 55.2 µM (active) and inactive. The Potency entry in [3], in assay [4], in assay [5], in assay [6], in [10] and in assay [11] was “inactive” throughout. Moreover, the Potency entry in assay [12] and in assay [15] was “inactive” each time.

Consider `CN(C)c1nc(N(C)C)nc(N(C)C)n1`, for which the result in [1] and in assay [8] was inactive. In addition, the Potency entry in [2], in assay [3], in [4], in assay [5], in assay [6] and in assay [7] was “inactive” each time. The Potency result in assay [10], in assay [11], in [12], in assay [13] and in assay [14] was “inactive” in each case.

For `CCC(C)c1ccccc1O` (stereo not given), the result in assay [1] and in assay [8] was inactive. Besides, the Potency entry in assay [2], in [3], in assay [4], in assay [5], in assay [6] and in [7] was “inactive” each time. In addition, the Potency entry in assay [9], in assay [10], in [11] and in assay [12] was “inactive” throughout.

Regarding `O=C(c1ccc(OCCN2CCCCC2)cc1)c1c(-c2ccc(O)cc2)sc2cc(O)ccc12`, the result in assay [1] and in assay [8] was inactive. The Potency is 55 µM (active) and 54.9 µM (active) and inactive in assay [2]; 61.2 µM (active) and inactive in assay [5]; 13.7 µM (active) and 19.3 µM (active) in assay [6]; 27.5 µM (active) and 23.9 µM (active) in [9]; 30.7 µM (active) and 48.6 µM (active) and 18.8 µM (active) in [15]. For the same molecule, the Potency result in assay [3], in assay [4], in [7] and in [10] was “inactive” each time.

As to `NC=O`, the call in assay [1] and in assay [8] was inactive. Further, the Potency result in assay [2], in assay [3], in assay [4], in [5], in assay [6] and in [7] was “inactive” in each case. In addition, the Potency entry in assay [9], in assay [10], in assay [11], in assay [12] and in [15] was “inactive” in each case.
